This note sets out measurements from ChEMBL document CHEMBL3988442, “University of Dundee, Small-Polar-MMV Screening Library” (2021).

Each structure is given as a SMILES string. Out of some 48,000 compounds screened, about 13,000 (27%) showed an effect of 50% or more. Some of the results follow.

The subject of the assay is Wolbachia pipientis. Put plainly: Anti-Wolbachia Cell-Based Screen. In kind it is functional. Also on record: scale not given: in the data most compounds retested in dose-response had high values. The following applies: 5 µM.
`Cc1nccn1CCN(C)c1cc(C(C)C)nc2ccnn12`: the “Percent Effect” value was -21.61%.

As for `CCc1nc(CN(C)C2CCN(CCNS(=O)(=O)CC)C2)no1` (configuration not stated), the “Percent Effect” value is on record as 8.032%. The result for `CC(C)CS(=O)(=O)N1C[C@H]2C[C@H](C(=O)N3CCN(C)CC3)[C@@H](C1)O2.O=C(O)C(F)(F)F` reads 100.5%; that for `CNC(=O)C(NC(=O)c1c(C)noc1C)c1ccc(F)c(F)c1` (configuration not stated), 1.933%. The result for `CC(C)(C)OC(=O)N1CCCc2ccc(NCc3ncc[nH]3)cc21` reads 1.363%; that for `CC(=O)Nc1ccc(-c2cn(CCn3c(C)cc(C)nc3=O)nn2)cc1`, -7%; that for `CCOC(=O)C1CCCCN1Cc1c[nH]nc1-c1ccc(F)cc1F` (configuration not stated), -25.87%.

Turning to `CC(=O)N1CCN(C2CCCCc3ccccc32)CC1` (configuration not stated), the “Percent Effect” value is given as -7.249%.

Turning to `CN(Cc1cnn(C)c1)S(=O)(=O)N1CCCCC1`, the “Percent Effect” value is recorded as -3.727%. The result for `CCCn1cc(C(=O)N(C)Cc2nc(-c3ccccn3)no2)c(C)n1` reads 4.948%; that for `CCOCCN1CCN(Cc2nnc(C3CC3)o2)CC1`, -12.93%; that for `Cc1cc(CNc2ccnn2CC(C)C)ccc1-n1cncn1`, -23.25%. The result for `COc1ncccc1NC(=O)N1CCC(c2ccc(O)cc2)CC1` reads -2.726%. On to `O=C(CN1CCCCCC1)NCCSc1cnn[nH]1`, for which the “Percent Effect” value was -5.638%. For `CN(Cc1ccc(C(=O)NCC2COCCO2)c(=O)[nH]1)CC(C)(C)C` (configuration not stated), the “Percent Effect” value is -4.558%.

In the case of `CCCN1CCN(C(=O)Cn2nc(C(F)(F)F)c(Br)c2C2CC2)CC1`, the “Percent Effect” value was determined as 112.9%. Consider `OCCNc1nccc(-c2cn3nccc3nc2C2CCCCC2)n1`, for which the “Percent Effect” value is listed as 109.1%.

As to `COc1ccc(Oc2ccc(CNC(=O)C(C)n3cncn3)cn2)cc1` (configuration not stated), the “Percent Effect” value is reported as -12.03%. With `O=C(c1cnccn1)N1C[C@@H]2CC[C@H](C1)N(C(=O)CCc1ccsc1)C2` the figure was 0.0629%; with `Cn1cnc(S(=O)(=O)N2CCO[C@H]3[C@H](OCC4CC4)CC[C@@H]32)c1`, -0.8778%; with `CN1C[C@@H]2CN(Cc3ccsc3)CCC[C@]2(C(=O)O)C1.O=C(O)C(F)(F)F.O=C(O)C(F)(F)F`, 3.355%.

Turning to `CN(CCN1CCCCC1)C(=O)c1cc(CN2CCOCC2)on1`, the “Percent Effect” value is recorded as 7.335%. The result for `O=C(NS(=O)(=O)Cc1ccc(F)cc1)C1CCOc2ccccc21` (configuration not stated) reads -4.826%; that for `O=C(O)C(F)(F)F.O=C1NC2(CCN(CCO)CC2)CC1c1ccccc1` (configuration not stated), -11.42%; that for `O=C1NCC(c2ccc(F)cc2)Cc2[nH]c(CCN3CCCC3)nc21` (configuration not stated), 95.37%. The result for `c1ccc(-c2cc(NCCCC3CCOC3)n3nccc3n2)cc1` (configuration not stated) reads -17.54%; that for `COc1ccc2c(c1)C(C(=O)N(C)CCc1cnn(C)c1)CC(=O)N2` (configuration not stated), 2.797%.

Regarding `CC(C)c1ccc(C(N)c2cccs2)cc1` (configuration not stated), the “Percent Effect” value came out at -4.854%. On to `O=C(O)C(F)(F)F.O=C(c1cnccn1)N1C[C@@H]2C[C@@H](c3nc(C4CC4)cs3)O[C@@H]2C1`, for which the “Percent Effect” value is on record as 97.61%. For `COc1c(CNC2CCc3cc(Cl)ccc32)c(C)nn1C` (configuration not stated), the “Percent Effect” value stood at 202%. With `Cn1ccnc1CN1CCCN(C(=O)c2ccc3ccccc3c2)CC1`, the “Percent Effect” value worked out at 100.6%. In the case of `CC(=O)N1CCc2c(nc(-c3ccncc3)nc2N(C)CC(O)CO)C1` (configuration not stated), the “Percent Effect” value is 4.037%. The result for `CC(C)SCCn1ccc2[nH]c(=O)c(C#N)cc2c1=O` reads -14.16%; that for `c1ncn(CC2CCCN(Cc3nc(C4CC4)no3)C2)n1` (configuration not stated), -1.701%; that for `N#CCCCS(=O)(=O)NC1(c2cccc(Cl)c2)CC1`, 95.05%.

On to `C[C@@H]1CN(C(=O)CCCN2CCOCC2)C[C@@]1(O)C1CC1`, for which the “Percent Effect” value is -18.09%. With `Cc1nc(COCc2nc3c(o2)CN(C(=O)c2ccc[nH]2)C3)cs1.O=C(O)C(F)(F)F` the figure was -0.815%; with `CCCn1cc(C(=O)NCc2nnc(-c3ccc(C)nc3)o2)c(C)n1`, 141.9%; with `CC1CCCN(S(=O)(=O)NCCN/C(O)=C2/N=CC=CC2=O)C1` (configuration not stated), -6.366%. Turning to `Cc1cnn(CC2CCCCN2CC(=O)N(C)Cc2ccc(C)o2)c1` (configuration not stated), the “Percent Effect” value is -2.749%. The result for `O=C(Nc1nccs1)NC1CCOc2ccccc21` (configuration not stated) reads 5.946%; that for `N#Cc1cccnc1NCc1cccc(C(=O)NCC2CCCCO2)c1` (configuration not stated), -17.65%. With `Cc1cc(-c2cnc(NC3CCCC3)nc2-c2ccoc2)on1` the figure was 77.66%. The result for `COc1ccc(-c2cnc3c(c2)CN(C2CC2)C(=O)CCN3)cc1` reads 106.7%.

As for `Cc1cnccc1N1CCCN(Cc2ccc(-c3cc[nH]n3)o2)CC1`, the “Percent Effect” value stood at 39.38%. The result for `COc1ccc(Cn2nc(C(N)=O)ccc2=O)c(Cl)c1` reads 8.088%. With `O=C(CCc1cc2n(n1)CCCN(C(=O)[C@H]1CCCO1)C2)NC1CC1` the figure was 170.3%. The result for `CCCS(=O)(=O)NC(=O)c1ccc(-n2nc(C)cc2C)cc1` reads -12.15%; that for `CC(C)(C)NS(=O)(=O)c1ccccc1CNCc1cccc(O)c1`, -1.047%; that for `CC(C)O[C@@H]1CC[C@H]2[C@H]1OCCN2C(=O)c1nn(C)c2ccccc12`, 112.4%. For the compound `O=C(O)C(F)(F)F.O=S1(=O)NC[C@H]2CCN(Cc3ccccc3)CC[C@H]21`, the “Percent Effect” value was -3.468%.

For the compound `Cc1ccc(N2N=C(C(=O)NCC3CC3)S(=O)(=O)c3cccnc32)cc1`, the “Percent Effect” value was determined as 113.2%. Turning to `CS(=O)(=O)NCCCNC(=O)c1cccnc1O`, the “Percent Effect” value is given as -1.609%. The result for `OC1(CN2CCOC(CNc3cccnn3)C2)CCCCC1` (configuration not stated) reads 90.58%. With `COC[C@@]12CCC[C@@H]1CN(C(=O)CN(C)C)C2.O=C(O)C(F)(F)F`, the “Percent Effect” value stood at 107.5%. With `Cc1cnc(N2CCCC(O)C2)nc1-c1ccnn1C` (configuration not stated) the figure was -3.995%; with `N#Cc1ccc(C(=O)N2CCCC3(C=Cc4ccccc4O3)CC2)cn1` (configuration not stated), 6.705%. With `Cc1cc(NCCOCCS(C)(=O)=O)nc2ccccc12` the figure was -11.25%; with `O=C(O)C(F)(F)F.O=C([C@H]1C[C@@H]2CCN(C3CCOCC3)C[C@H]2O1)N1CCCC1`, 103.9%; with `O=C(O)C(F)(F)F.O=C(O)C(F)(F)F.c1cc2c(cc1CN1C[C@@H]3COC[C@@H](N4CCCC4)[C@@H]3C1)OCO2`, 5.593%. Turning to `Cc1cc(C)n(C2CCCN(C(=O)c3ccnc(N(C)C)c3)C2)n1` (configuration not stated), the “Percent Effect” value is -18.09%. The result for `CS(=O)(=O)N1CCC(c2nnc(Cn3ccnc3)n2C2CC2)CC1` reads -22.9%.

For `Cc1ccccc1C(=O)N1CCO[C@H]2[C@H](OCCN(C)C)CC[C@@H]21.O=C(O)C(F)(F)F`, the “Percent Effect” value worked out at 99.34%. With `CCOc1cc(F)ccc1NC(=O)NCC(c1cnn(C)c1)N(C)C` (configuration not stated) the figure was 4.743%; with `Cc1[nH]c2c(F)cccc2c1CC(=O)NCc1csc(N(C)C)n1`, -5.819%; with `COCCN1CCC(CNc2nccc(-c3cnn(C)c3)n2)CC1`, 12.08%. For the compound `Cc1cnn(C2CN(Cc3nnc(Cc4ccccc4)o3)C2)c1`, the “Percent Effect” value was -8.725%.

On to `N#Cc1cccc(OCCN2CCCC(c3noc(C4CC4)n3)C2)c1` (configuration not stated), for which the “Percent Effect” value is recorded as -47.81%. With `CCc1c(C)nc2ccccc2c1N1CCC(O)CC1` the figure was 26.44%; with `Cc1n[nH]c(C)c1CNC(=O)c1cn(CCC2CCCCN2)nn1` (configuration not stated), -13.81%; with `CNC(=O)c1c(C)cccc1NCc1nnc(C2CC2)o1`, -4.757%.

Turning to `CCS(=O)(=O)Nc1cnn(Cc2cccc(Cl)c2)c1`, the “Percent Effect” value came to 132.7%.
